Assay outcomes as filed in PubChem.
14-3-3g Raf: modulators of human 14-3-3 gamma - Raf peptide interaction. FP, 14-3-3gamma / TMR-pS259-Raf peptide binding. inhibition, % at 40 µM. 0.19% of 160,000 active. AID 422; in the data active = inhibition above about 30%;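 also: 0% = protein plus tracer without compound and 100% = blank with tracer alone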
Target sequence (P61981 whole entry, looked up): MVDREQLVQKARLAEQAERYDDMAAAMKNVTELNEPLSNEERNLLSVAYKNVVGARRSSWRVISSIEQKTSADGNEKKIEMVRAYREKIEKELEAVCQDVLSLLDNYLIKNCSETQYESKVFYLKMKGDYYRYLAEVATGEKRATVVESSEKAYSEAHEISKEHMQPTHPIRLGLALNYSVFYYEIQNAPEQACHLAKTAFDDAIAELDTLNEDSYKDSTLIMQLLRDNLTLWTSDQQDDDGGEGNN
* hit, by the source's call; + = active, no number; ! = not active in a repeat. This excerpt belongs to a sample that is enriched for hits.

SMILES	14-3-3g Raf
CCC(=O)Oc1c(-c2ccccc2)c2nc3ccccc3nc2c2ccccc12	27
O=C(C1CC1)N1CCc2cc(S(=O)(=O)N3CCN(C4CCCCC4)CC3)ccc21	-10
CNc1ncnc2c1ncn2[C@H]1C[C@H](OP(=O)(O)O)[C@@H](COP(=O)(O)O)O1	-1
Cn1c(=O)c(N)c2c3c(cccc31)C(=O)c1ccccc1-2	109*
C#CCn1c2ccccc2c2ccccc21	58*
CC1=CC(C)(C)Nc2ccc(OC(=O)c3ccc(Cl)c([N+](=O)[O-])c3)cc21	0
NC(=O)c1c(NC(=O)c2ccc(Cl)cc2)sc2c1CCCC2	40*
O=C(CN1C(=O)c2ccc([N+](=O)[O-])cc2C1=O)Nc1ccc(O)cc1C(=O)O	37*
COc1cc(NC(=O)c2sc3nc4c(cc3c2N)CCCCC4)cc(OC)c1OC	-4
C=CCn1c(N)c(-c2nc3ccccc3n2C)sc1=S	-89
COc1c(C)cc(Br)cc1C(=O)NCc1cccnc1	-1
CCCn1c(CNS(=O)(=O)c2ccc(C)cc2)nc2ccccc21	3
CN1C(=O)CC(C(=O)Nc2ccc(OC(F)(F)Cl)cc2)SC1=Nc1cccc(F)c1 (stereo unspecified)	-13
Cc1ccc(S(=O)(=O)N2CCN(C3CC(=O)N(Cc4ccccc4)C3=O)CC2)cc1C (stereo unspecified)	-12
CC1=C(C(=O)OCc2ccccc2)C(c2cccc([N+](=O)[O-])c2)NC(=O)N1 (stereo unspecified)	-6
CCSc1nnc2c(n1)OC(c1ccc3ccccc3c1)Nc1ccccc1-2 (stereo unspecified)	139*
COC(=O)c1ccc(C2C3=C(CCCC3=O)Nc3ccc4nc(C)ccc4c32)cc1 (stereo unspecified)	1
CCCCC(=O)N1c2ccccc2NC2=C(C(=O)CCC2)C1c1ccc(N(C)C)cc1 (stereo unspecified)	-12
O=C1c2ccccc2-c2c(NC3CCCCC3)c(=O)[nH]c3cccc1c23	+
O=C1c2ccccc2C(=O)N1c1ccc(Cl)cc1	0
O=C(c1ccc2c(c1)[nH]c(=S)n1c3ccccc3nc21)N1CC=C(c2ccccc2)CC1	-18
CCCCCCSc1nnc2c(n1)OC(C)Nc1ccccc1-2 (stereo unspecified)	44*
CCNc1nc(NCC)nc(Nn2cnnc2)n1	3
CCSc1nnc2c(n1)OC(c1ccc(C(=O)O)cc1)Nc1ccccc1-2 (stereo unspecified)	3
O=C(c1ccc(F)cc1)N1CCC(O)(c2cccnc2)CC1	-1
SMILES	14-3-3g Raf
CCC(C)NS(=O)(=O)c1ccc(OC)c(OC)c1 (stereo unspecified)	-7
NCCNc1ccc2c3c(cccc13)C(=O)N(c1ccc(Cl)cc1)C2=O	63*
CCC(=O)N1CCc2cc(S(=O)(=O)CCC(=O)Nc3ccc(C)c(F)c3)ccc21	-6
COc1ccc(N=Cc2cc(Br)ccc2O)c(OC)c1	-50
Cc1ccc(S(=O)(=O)N2CCN(C(=O)CSc3nnc(-c4ccco4)o3)CC2)cc1	-7
Cc1ccc(N=Cc2ccccc2O)c(C(=O)c2ccccc2)c1	-2
CCOC(=O)N1CCN(CC(=O)Nc2cc3c(cc2C(C)=O)OCO3)CC1	-3
O=C(Nn1cnnc1)C(Sc1ccccc1)c1ccccc1 (stereo unspecified)	1
O=C(CSc1ncnc2ccccc12)N1CCCC1	-10
CCCOc1cccc(C2/C(=C(/O)c3ccncc3)C(=O)C(=O)N2CCCN(C)C)c1 (stereo unspecified)	-11
CC(=O)Nc1cccc(N2C(=O)C3C4c5ccccc5C(c5ccccc54)C3C2=O)c1 (stereo unspecified)	2
CCc1cccc(NC(=O)c2cc3cc4ccc(OC)cc4nc3o2)c1	-76
CCC1(C)CC(c2csc(N)n2)CCO1 (stereo unspecified)	-4
COc1ccc(-n2nc(C(=O)NCC(=O)Nc3ccc4c(c3)OCCO4)c3ccccc3c2=O)cc1	-5
Cc1ccccc1-c1nc2cc(N=Cc3cc(Cl)cc([N+](=O)[O-])c3O)ccc2o1	-6
CC(=O)Oc1ccccc1N1C(=O)c2ccccc2C1=O	3
CCOC(=O)Cc1nn(CCc2ccccn2)c(=O)c2ccccc12	2
Cc1ccccc1Cn1c(CCNC(=O)c2ccc(F)cc2)nc2ccccc21	32*
COc1cc2c(cc1OC)C(COc1ccc(F)cc1)N(C(=O)c1ccc(S(=O)(=O)N(C)C)cc1)CC2 (stereo unspecified)	-23
CCc1ccc(C2Nc3ccc(Br)cc3-c3nnc(SC)nc3O2)cc1 (stereo unspecified)	0
O=C(Nc1ccc2c(c1)OCO2)c1nn2c(C(F)(F)F)cc(-c3ccccc3)nc2c1Br	-4
COc1cccc(CNC(=O)c2ccc(CNS(=O)(=O)c3ccc(C)cc3)cc2)c1	34*
Cc1ccccc1CS(=O)(=O)Cc1ccc(C(=O)NCc2ccccn2)o1	33*
CC(=O)Oc1ccc(OC(C)=O)c2c1C(=O)c1ccccc1C2=O	69*
Cc1cc(=O)oc(C)c1C(=O)NCc1ccccc1Cl	-9
SMILES	14-3-3g Raf
O=C(NC1CCCCCC1)c1c(O)c2ccccc2[nH]c1=O	-6
Nc1cc(=O)nc(SCC(=O)Nc2nc(-c3ccccc3)cs2)n1-c1ccccc1	-48
CS(=O)(=O)Nc1ccc(C2=NN(S(C)(=O)=O)C(c3ccccc3F)C2)cc1 (stereo unspecified)	-228
c1ccc(-c2oc3ncn4nc(-c5ccncc5)nc4c3c2-c2ccccc2)cc1	7
Cc1cccc(N=Cc2c(O)c(C(=O)Nc3ccccc3C)cc3ccccc23)c1	-16
Fc1ccccc1C1C=C(c2cccc(Br)c2)Nc2nc3ccccc3n21 (stereo unspecified)	-11
CCOC(=O)c1ccc2c(c1)C1C=CCC1C(C(=O)O)N2 (stereo unspecified)	-48
COc1ccc(Br)c(C(=O)Nc2cc(C(=O)NCc3cccs3)ccc2N2CC3CC(C2)c2cccc(=O)n2C3)c1 (stereo unspecified)	-1
CCCCNC(=O)CCCn1c(=O)[nH]c2ccsc2c1=O	-3
O=C(Nc1ccc(-c2cc3ccccc3oc2=O)cc1)c1ccc(Cl)c([N+](=O)[O-])c1	-12
COc1ccc2c(c1N)C(=O)c1ccccc1C2=O	-80
CCS(=O)(=O)Nc1ccc(C2=NN(S(=O)(=O)CC)C(c3ccccc3F)C2)cc1 (stereo unspecified)	-279
COc1cccc(-c2ccc3c(N)c(C(=O)c4ccc(Cl)cc4)sc3n2)c1	-3
Cn1c(=O)c2c(nc(N3CCCCC3)n2CCSc2nc3ccccc3o2)n(C)c1=O	1
O=C(CCCn1c2ccccc2c(=O)c2ccccc21)Nc1ccc2c(c1)OCCO2	4
CCN(CC)c1ccc2cc(C(=O)Nc3ccc(Oc4ccc(Cl)cc4)cc3)c(=O)oc2c1	-29
COc1ccc(-c2n[nH]c3c2C(c2ccc(OC)cc2)N(c2ccc(Br)cc2)C3=O)cc1 (stereo unspecified)	0
Cc1csc(NC(=O)CSc2nsc(SCC(=O)Nc3nc(C)cs3)c2C#N)n1	75*
COc1ccc(C2NC(=O)CCC2[N+](=O)[O-])cc1OC (stereo unspecified)	1
Cn1c(=O)c2c(nc(N3CCCCC3)n2Cc2ccc(Cl)cc2)n(C)c1=O	-1
COc1ccc(-c2oc3ncn(Cc4ccccc4)c(=N)c3c2-c2ccc(OC)cc2)cc1	13
O=C(Nc1ccc(F)cc1)c1ccc2c(=O)n(CC3CCCO3)c(=S)[nH]c2c1 (stereo unspecified)	2
Cc1ccc(N(C(=O)c2ccc(S(=O)(=O)N3CCOCC3)cc2)C2C=CS(=O)(=O)C2)cc1 (stereo unspecified)	1
Cc1ccc(CSc2nc3c(c(=O)[nH]c(=O)n3C)n2CC(N)=O)cc1	-4
COc1ccc(C=Nc2ccc3ncccc3c2)cc1	14
